# Reference: PubChem BioAssay AID540357 (National Center for Advancing Translational Sciences (NCATS), 2011)
# Calls of active or inactive are those of the source.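 The calls were made as follows: active = compounds whose fitted potency in the phosphatase confirmation test is under 20 µM; inconclusive = potency fitted but weaker than 20 µM; inactive = no potency could be fitted.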
# Target: Protein phosphatase EYA2 (Homo sapiens) (UniProt O00167)
# Assay: Inhibitors of Eya2ED: Hit Confirmation in Malachite Green Secondary Assay
# Conditions: phosphopeptide, malachite green absorbance
# From the text: The Eya proteins (Eya1-4) were originally identified as essential co-activators of the Six1 transcription factor. […] Knockdown of Six1 decreases cancer cell proliferation and metastases in several different cancer models. […] A fluorescence-based HTS assay has been perfomed against the Molecular Libraries Small Molecule Repository (MLSMR) and has the AID 488837 in this database. In order to confirm the hits obtained from the primary screen several follow-up screens have been/will be carried out. This secondary screen uses a different substrate and a different detection method and will help eliminate false positives obtained from the primary screen. More specifically, this assay measures phosphatase activity by measuring inorganic phosphate, the product of the hydrolysis of the phosphate group on the protein substrate. The inorganic phosphate is detected with malachite green, which in strongly acid conditions, produces a complex which is green and is detected by absorbance. NIH Chemical Genomics Center [NCGC] NIH Molecular Libraries Probe Centers Network [MLPCN] MLPCN Grant: DA030559-01 Assay Submitter (PI): Rui Zhao, University of Colorado, Denver
# Phospatase assay (25ul) was carried out in transparent, 96-well, half-area microplates. […] After 20 minute incubation at room temperature, the absorbance was read at 620nm using a Spectramax PLUS 384 plate reader by Molecular Devices. […]
# Chain of Protein phosphatase EYA2 (Homo sapiens) (O00167 whole entry, looked up): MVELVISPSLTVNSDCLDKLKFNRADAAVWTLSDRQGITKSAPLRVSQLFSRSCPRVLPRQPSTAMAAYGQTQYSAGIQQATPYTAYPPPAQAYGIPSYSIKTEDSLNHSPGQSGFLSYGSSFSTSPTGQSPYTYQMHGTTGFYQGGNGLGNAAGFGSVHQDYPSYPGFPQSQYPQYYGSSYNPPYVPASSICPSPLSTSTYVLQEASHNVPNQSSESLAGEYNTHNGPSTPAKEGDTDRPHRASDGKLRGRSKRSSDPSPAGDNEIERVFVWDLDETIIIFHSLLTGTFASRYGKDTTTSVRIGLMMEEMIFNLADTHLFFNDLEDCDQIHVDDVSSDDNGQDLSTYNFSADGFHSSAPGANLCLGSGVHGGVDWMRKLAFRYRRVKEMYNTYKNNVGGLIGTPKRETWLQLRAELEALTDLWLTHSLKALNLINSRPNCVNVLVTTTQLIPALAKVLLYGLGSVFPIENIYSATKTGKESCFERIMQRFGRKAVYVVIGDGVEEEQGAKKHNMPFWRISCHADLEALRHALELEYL
row,SMILES,Potency
1,CCNC(=S)NNC(=O)c1csc2ccccc12,16.8 µM (active)
